Measurements as given in PubChem BioAssay (NCATS).
Results filed as inconclusive are left out. Calls of active or inactive are those of the source. Unless noted, calls come from the whole dose curve; as a rule, active = well fitted curve in the direction sought with a large enough effect; inconclusive = small, poorly fitted or top-dose-only effect, or another doubt; inactive = no such curve, though single readings can be large; an effect the other way counts as inactive or inconclusive.

Assays:
[1] = Cell Viability - BJ (AID 421; calls by dose curve;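 note: potency is the fitted concentration of half-maximal effect; cells exposed to compound for 40 hours at 37 °C before readout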); settings: BJ fibroblast viability, qHTS
Summary of the method: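 Quantitative HTS: ATP depletion in BJ cells after 40 hr compound exposure in complete culture medium, detected with CellTiter-Glo; AC50 from standard Hill fits.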

[2] = Cell Viability - Jurkat (AID 426;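 active = dose-dependent loss of cell ATP signal giving a full or clear fitted curve, ranked by lower potency value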;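 note: potency is the fitted concentration of half-maximal effect; cells exposed to compound for 40 hours at 37 °C before ATP read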); settings: qHTS
Summary of the method: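 Seed 5000 Jurkat E6-1 cells/well; add compound; incubate 40 hr at 37 °C; add CellTiter-Glo; wait 20 min at room temperature; read luminescence. Fit concentration-response with Hill equation for AC50.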

[3] = Cell Viability - Hek293 (AID 427;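 active = compounds whose dose-response curve shows a full or clear partial loss of cell viability, called from curve shape rather than a numeric limit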;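 note: potency is the fitted concentration of half-maximal effect; cells exposed to compound for 40 hours at 37 °C before reading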); settings: qHTS
Summary of the method: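 AC50 values derive from Hill-modelled concentration-response of ATP-based luminescence, normalized between DMSO-only and 100 uM tamoxifen controls. Cells were exposed in complete culture medium for 40 hr at 37 °C before detection.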

[4] = Cell Viability - HepG2 (AID 433; calls by dose curve;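 note: potency is the fitted concentration of half-maximal effect; cells exposed to compound for 40 hours; potency for ATP loss meaning cytotoxicity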); settings: qHTS
Summary of the method: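 Cytotoxicity read as ATP loss (CellTiter-Glo luminescence) after 40 hr compound exposure of HepG2, 1500 cells/well, 37 °C. AC50 by Hill equation; 0% set by DMSO, 100% inhibition by 100 uM tamoxifen.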

[5] = Cell Viability - MRC5 (AID 434; calls by dose curve;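 note: potency is the fitted concentration of half-maximal effect; cells exposed to compound for 40 hours at 37 °C; potency reflects cytotoxicity seen as loss of intracellular ATP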); settings: MRC5 lung fibroblast viability, qHTS
Summary of the method: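 qHTS cytotoxicity in human lung fibroblast MRC5 cells; 40 hr treatment, 37 °C; cellular ATP by luciferase luminescence; DMSO = 0%, 100 uM tamoxifen = 100% inhibition; Hill-fit AC50.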

[6] = Cell Viability - SK-N-SH (AID 435; calls by dose curve; note: potency is the fitted concentration of half-maximal effect); settings: SK-N-SH neuroblastoma cell viability qHTS
Summary of the method: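 qHTS cytotoxicity: CellTiter-Glo ATP luminescence after 40 h compound exposure of human neuroblastoma SK-N-SH cells at 37 °C. AC50 derived by Hill-equation fitting, with DMSO as basal and 100 uM tamoxifen as full inhibition.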

[7] = biological target: Mitogen-activated protein kinase 10 (Mus musculus) (UniProt Q61831); assay: JNK3 AlphaScreen Assay (AID 530; active = well fitted curve in either direction with a large enough effect, not every such curve was filed as active;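 note: kinase came from lysate of stimulated human HepG2 cells; signal reports phosphorylation of biotinylated GST-cJun 1-79 at Ser73 with 10 µM ATP; % is set by controls: 0 for no effect and ±100 for the full control effect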); settings: JNK3 lysate, c-Jun phosphorylation; series mostly up to 57.1 µM
Summary of the method: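 Room-temperature AlphaScreen kinase assay; pre-activated HepG2 lysate as JNK3 source, biotin-GST-cJun(1-79) substrate, 10 uM ATP, compound 15 min preincubation.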

[8] = Cell Viability - N2a (AID 540); settings: N2a mouse neuroblastoma cell viability; activity change, negative = cytotoxicity: at 92.2 µM (top of the series);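 note: plate controls were DMSO alone for no effect and tamoxifen control for full effect; nearly all actives have a fitted effect of over 45% in size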
Summary of the method: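 First, 1500 N2a cells per well incubate 5 hr at 37 °C; next, compounds are added and incubated 40 hr at 37 °C; finally CellTiter-Glo is added and luminescence read after 20 min, with AC50 derived by Hill modeling.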

[9] = Cell Viability - NIH 3T3 (AID 541); settings: NIH 3T3 cell viability, qHTS; activity change, negative = cytotoxicity: at 92.2 µM (top of the series);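 note: cells exposed to compound for 40 hours; plate controls were DMSO alone for no effect and tamoxifen positive control for full effect; nearly all actives have a fitted effect of over 25% in size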
Summary of the method: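 AC50 values reflect concentration-dependent loss of intracellular ATP in NIH 3T3 cells after 40 hr treatment in complete culture medium, quantified by luciferase-based luminescence.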

[10] = Cell Viability - HUV-EC-C (AID 542); settings: HUV-EC-C endothelial cell viability, qHTS; series mostly up to 92.2 µM;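 note: cells exposed to compound for 40 hours; % is set by controls: 0 for no effect and ±100 for the full control effect; nearly all actives have a fitted effect of over 35% in size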
Summary of the method: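 Decrease in cellular ATP, quantified by luciferase luminescence, reflects toxicity in normal human vascular endothelial HUV-EC-C cells given compound for 40 hr in complete culture medium. Values are AC50s from concentration-response curves.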

[11] = Cell Viability - SH-SY5Y (AID 544); settings: SH-SY5Y neuroblastoma cell viability; viability change, negative = cytotoxic: at 92.2 µM (top of the series);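 note: cells exposed to compound for 40 hours; nearly all actives have a fitted effect of over 55% in size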
Summary of the method: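 Cytotoxicity is scored as a concentration-dependent fall in intracellular ATP in human SH-SY5Y cells treated 40 hr in complete culture medium. Potency is expressed as AC50 from a Hill equation fit.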

[12] = Cell Viability - Renal Proximal Tubule (AID 545); settings: renal proximal tubule cells viability, primary cells of rat origin; series mostly up to 91.7 µM;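 note: cells exposed to compound for 40 hours; nearly all actives have a fitted effect of over 40% in size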
Summary of the method: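 Viability taken as intracellular ATP (CellTiter-Glo luminescence) after 40 hr, 37 °C compound treatment of primary proximal tubule cells from rat kidney, 1000 cells/well; Hill-equation fits of qHTS concentration-response data gave AC50.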

[13] = Cell Viability - Mesenchymal (AID 546); settings: mesenchymal cells viability, qHTS; series mostly up to 91.7 µM;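 note: cells exposed to compound for 40 hours before reading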
Summary of the method: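 AC50 values reflect the drop in intracellular ATP in a human kidney mesenchymal line derived from normal glomeruli. Treatment lasts 40 hr at 37 °C in complete medium, and the signal comes from CellTiter-Glo luminescence.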

[14] = Cellular Toxicity (caspase-3) HepG2 (AID 654); settings: HepG2 caspase-3 activation, luminescence; series mostly up to 92.2 µM;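 note: cells exposed to compound for 16 hours before reading; 0% = DMSO alone and 100% = caspase signal from 100 µM tamoxifen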
Summary of the method: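 qHTS, HepG2, 1500 cells/well, complete medium; cpd 16 h 37 °C; Caspase-Glo 3/7, 20 min RT; lum. Norm: DMSO vs 100 uM tamoxifen; AC50 Hill fit.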

[15] = Cellular Toxicity (caspase-3) Jurkat (AID 655); settings: Jurkat caspase-3 activation, luminescence; caspase-3 activation: at 92.2 µM (top of the series), DMSO = 0%, tamoxifen = 100%;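 note: cells exposed to compound for 16 h at 37 °C before reading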
Summary of the method: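 Luminescent Caspase-Glo 3/7 read-out (20 min, room temperature) after 16 h compound treatment at 37 C of 5000 Jurkat cells per well. AC50 derived by Hill-equation fitting, scaled between DMSO basal and 100 uM tamoxifen stimulation.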

[16] = Cellular Toxicity (caspase-3) HUV-EC-C (AID 656); settings: HUV-EC-C cells, caspase-3 activation (apoptosis), vehicle = 0, 100 µM tamoxifen = 100%; series mostly up to 92.2 µM
Summary of the method: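 Luminescent Caspase-Glo 3/7 readout after 16 h, 37 °C compound exposure of HUV-EC-C endothelial cells, 1000 per well, complete medium. AC50 derived by Hill fitting, with DMSO as baseline and 100 uM tamoxifen as full activation.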

[17] = Cellular Toxicity (caspase-3) SHSY5Y (AID 657); settings: SH-SY5Y caspase-3 activation, DMSO zero, 10 µM staurosporine = 100%; series mostly up to 91.7 µM
Summary of the method: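 Luminescent Caspase-Glo 3/7 read-out, 1 hr room temperature, follows 16 hours of compound treatment of SH-SY5Y cells at 37 °C. Normalization: DMSO basal, 10 uM staurosporine as 100%; AC50 values from Hill-equation concentration-response fits.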

[18] = Cellular Toxicity (caspase-3) BJ (AID 658); settings: BJ fibroblasts, luminescence, normalized: DMSO 0%, staurosporine 100%; series mostly up to 91.7 µM
Summary of the method: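 Readout: Caspase-Glo 3/7 luminescence increase in BJ cells after 16 hr treatment at 37 °C. Staurosporine and tamoxifen served as positive controls; AC50 values came from Hill modelling of data normalized to DMSO and 10 uM staurosporine.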

[19] = Cellular Toxicity (caspase-3) MRC-5 (AID 659); settings: MRC-5 cells, luminescence, normalized: DMSO 0%, 10 µM staurosporine 100%; series mostly up to 91.7 µM
Summary of the method: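 Concentration-dependent caspase 3/7 activation is measured in human normal lung fibroblasts (MRC-5) following 16-hour treatment. AC50 values come from standard Hill-equation modeling of luminescence normalized to DMSO and 10 uM staurosporine.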

[20] = Cell Viability - H-4-II-E (AID 543); settings: H-4-II-E rat hepatoma viability; series mostly up to 92.2 µM;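 note: cells exposed to compound for 40 hours; % is set by controls: 0 for no effect and ±100 for the full control effect; nearly all actives have a fitted effect of over 35% in size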
Summary of the method: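 Here, cytotoxicity is measured in the rat hepatoma line H-4-II-E as loss of intracellular ATP after 40 hr compound treatment, detected by luciferase luminescence.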

c1ccc2c(c1)Oc1ccccc1S2
inactive: Potency [1] > 92 µM | Potency [2] > 92 µM | Potency [3] > 92 µM | Potency [4] > 92 µM | Potency [5] > 92 µM | Potency [6] > 92 µM | outcome [7] | activity change, negative = cytotoxicity [8] -9.06% | Potency [9] | Potency [10] | Potency [11] | Potency [12] | Potency [13] | Potency [14] | caspase-3 activation [15] -0.252% | outcome [16] | outcome [17] | outcome [18] | outcome [19]

CCOCC(=O)O
inactive: Potency [1] > 92 µM | Potency [2] > 92 µM | Potency [3] > 92 µM | Potency [4] > 92 µM | Potency [5] > 92 µM | Potency [6] > 92 µM | outcome [7] | activity change, negative = cytotoxicity [8] -1.83% | Potency [9] | Potency [10] | Potency [20] | Potency [11] | Potency [13] | Potency [14] | caspase-3 activation [15] -1.08% | outcome [16] | outcome [17] | outcome [18] | outcome [19]

O=C(O)c1ccc(Cl)cc1Cl
inactive: Potency [1] > 92 µM | Potency [2] > 92 µM | Potency [3] > 92 µM | Potency [4] > 92 µM | Potency [5] > 92 µM | Potency [6] > 92 µM | outcome [7] | activity change, negative = cytotoxicity [8] 7.33% | Potency [9] | Potency [10] | Potency [11] | Potency [12] | Potency [13] | Potency [14] | caspase-3 activation [15] -1.11% | outcome [16] | outcome [18] | outcome [19]

c1ccc2n[nH]nc2c1
inactive: Potency [1] > 92 µM | Potency [2] > 92 µM | Potency [3] > 92 µM | Potency [4] > 92 µM | Potency [5] > 92 µM | Potency [6] > 92 µM | outcome [7] | activity change, negative = cytotoxicity [8] -2.18% | Potency [9] | Potency [10] | Potency [20] | Potency [11] | Potency [14] | caspase-3 activation [15] 1.47% | outcome [16] | outcome [17] | outcome [18] | outcome [19]

c1ccc2[nH]cnc2c1
inactive: Potency [1] > 92 µM | Potency [2] > 92 µM | Potency [3] > 92 µM | Potency [4] > 92 µM | Potency [5] > 92 µM | Potency [6] > 92 µM | outcome [7] | activity change, negative = cytotoxicity [8] -1.37% | Potency [9] | Potency [10] | Potency [20] | Potency [11] | Potency [13] | Potency [14] | outcome [16] | outcome [17] | outcome [18] | outcome [19]

CC(=O)OC(C)=O
inactive: Potency [1] > 92 µM | Potency [2] > 92 µM | Potency [3] > 92 µM | Potency [4] > 92 µM | Potency [5] > 92 µM | Potency [6] > 92 µM | outcome [7] | activity change, negative = cytotoxicity [8] 1.01% | Potency [9] | Potency [10] | Potency [20] | Potency [11] | Potency [13] | Potency [14] | caspase-3 activation [15] -0.999% | outcome [16] | outcome [17] | outcome [18] | outcome [19]

CCC(O)C(C)(C)C (stereo not given)
inactive: Potency [1] > 92 µM | Potency [2] > 92 µM | Potency [3] > 92 µM | Potency [4] > 92 µM | Potency [5] > 92 µM | Potency [6] > 92 µM | outcome [7] | activity change, negative = cytotoxicity [8] 5.57% | Potency [10] | Potency [20] | Potency [11] | Potency [12] | Potency [13] | Potency [14] | caspase-3 activation [15] 2.09% | outcome [16] | outcome [17] | outcome [18] | outcome [19]
